Screening data as filed in PubChem.
Sm TGR inh: blocks Schistosoma mansoni thioredoxin glutathione reductase; purified TGR, DTNB reduction, TNB absorbance 405 nm; Potency, µM (top dose mostly 114 µM), without a hit: at the top dose activity change, negative = inhibition, hits mostly inhibitors; 360,000 compounds, 3% hits; AID 485364; note: potency is the fitted concentration of half-maximal effect; % is set by controls: 0 for no effect and ±100 for the full control effect; nearly all actives have a fitted effect of over 60% in size
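TGR 20 nM + NADPH 100 uM (dispensed conc.), cpd preinc 15 min RT; start with NADPH (500 uM addition) then DTNB (15 mM addition). Kinetic TNB absorbance, 405 nm filter. Four-parameter Hill fit across titration.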
CHX counter: affects cycloheximide protein synthesis inhibition readout, counter-screen; cell reporter, cycloheximide protein synthesis inhibition counterscreen; max response, %; 300,000 compounds, 12% hits; in the data active = max response mostly above about 13%, no sharp cut-off; inactive = mostly below about 14%; note: read at 38.3 µM for the half of the compounds with a filed dose; 0% is about no effect
Pf growth 48h: P. falciparum growth inhibition at 48 hours (one generation). P. falciparum luciferase growth in erythrocytes, 48 h. Potency, µM (titrated, usually from 28.7 µM), inactives show top-dose activity change, negative = inhibition, usual class: inhibitors. 310,000 compounds, 5.9% hits. AID 504832; note: potency is the fitted concentration of half-maximal effect; % is set by controls: 0 for no effect and ±100 for the full control effect
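A one-generation exposure of luciferase-tagged malaria parasites in RPMI 1640/Albumax erythrocyte culture, 37 C and 5% CO2. Inhibition is inferred from decreased luminescence after adding detection reagent.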
Shiga toxin inh: Shiga toxin inhibition. Vero cells, Shiga toxin protein synthesis inhibition reporter. inhibition, % at 38.7 µM. 290,000 compounds, 9.2% hits. AID 2315; in the data active = inhibition mostly above about 28%, no sharp cut-off; inactive = mostly below about 43%; note: 0% is about no effect
NS1 function inh: blocks influenza NS1 protein function; Potency, µM (titrated, usually from 46.1 µM), for inactives: at the top dose activity, positive = more growth; 270,000 compounds, 0.4% hits; calls by dose curve; note: potency is the fitted concentration of half-maximal effect; actives are rising curves; nearly all actives have a fitted effect of over 50% in size
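Growth recovery, yeast-based: influenza A NS1 expressed in S. cerevisiae causes slow growth, and suppressors are detected by OD600. The parent strain without NS1 is used as positive control.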
Pf growth 96h: P. falciparum growth inhibition at 96 hour, primary screen for plastid delayed-death inhibitors | P. falciparum luciferase reporter growth, 96 h | Potency, µM (highest dose often 28.7 µM), for the others: at the highest dose activity change, negative = inhibition, most hits filed as inhibitors | 320,000 compounds, 6.9% hits | AID 504834; note: potency is the fitted concentration of half-maximal effect; % is set by controls: 0 for no effect and ±100 for the full control effect
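P. falciparum expressing integrated firefly luciferase, in erythrocytes at 2% hematocrit, 0.05% parasitemia, incubated with compounds 96 h at 37 C, 5% CO2. Growth inhibition read as loss of luminescence; two-generation exposure targets delayed-death apicoplast inhibitors.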
Starred values were filed as active, the others as inactive; [ ] = remark or other dose. The list is not random: actives were taken first. Their share in the collection is about 21%. Unless noted, calls come from the whole dose curve; as a rule, active = well fitted curve in the direction sought with a large enough effect; inconclusive = small, poorly fitted or top-dose-only effect, or another doubt; inactive = no such curve, though single readings can be large; an effect the other way counts as inactive or inconclusive.

What do the screens show for `COc1ccc(O)c(/C=N/Nc2nc(Nc3ccccc3)nc(-n3nc(C)cc3C)n2)c1`?
Sm TGR inh: 1%; CHX counter: -3; Pf growth 48h: 1.9µM*; Shiga toxin inh: 40; NS1 function inh: 17%; Pf growth 96h: 2.1µM*

What do the screens show for `O=C(NCc1cccnc1)c1cccc(S(=O)(=O)NCc2ccccc2)c1`?
Sm TGR inh: -6%; Pf growth 48h: inconclusive; Pf growth 96h: 4%

What do the screens show for `Cc1ccc(NC(=[OH+])c2cc3ccccc3cc2O)c(C)c1.Cc1ccc(NC(=[OH+])c2cc3ccccc3cc2O)c(C)c1.[Ni]`?
NS1 function inh: 0%

Results for C=CCSc1nn2c(=O)c3ccccc3nc2s1 ?
Sm TGR inh: 7%; CHX counter: 35*; Pf growth 48h: 185%; Shiga toxin inh: 48*; NS1 function inh: -4%; Pf growth 96h: 238%

How did Cc1nc(NC(C)c2ccccc2)sc1C(=O)Nc1ccccc1 (stereo unspecified) do in these assays?
Sm TGR inh: -1%; CHX counter: 5; Pf growth 48h: inconclusive; Shiga toxin inh: 11; Pf growth 96h: 50%

Results for c1ccc2nc(-c3nc4ccccc4[nH]3)ccc2c1 ?
Sm TGR inh: 0%; CHX counter: 14*; Pf growth 48h: 30%; Shiga toxin inh: 22; NS1 function inh: -21%

How did Cc1ccccc1Nc1nnc(SCC(=O)c2c(N)n(C)c(=O)n(C)c2=O)s1 do in these assays?
Sm TGR inh: -3%; CHX counter: 5; Pf growth 48h: 5.2µM*; Shiga toxin inh: -1; Pf growth 96h: inconclusive

How did COc1ccc(C2C(C(=O)Nc3cc(C)on3)c3ccccc3C(=O)N2C)cc1 (stereo unspecified) do in these assays?
Sm TGR inh: -2%; CHX counter: -2; Pf growth 48h: inconclusive; Shiga toxin inh: -2; NS1 function inh: -15%; Pf growth 96h: -8%

How did O=C(CCc1ccc(S(=O)(=O)N2CCOCC2)cc1)N/N=C/c1ccc(O)c(O)c1O do in these assays?
Sm TGR inh: -32%; CHX counter: -2; Pf growth 48h: 2%; Shiga toxin inh: 6; NS1 function inh: 17%; Pf growth 96h: 0%

What do the screens show for `CC(=O)Oc1ccc(C2=NN(c3ccccc3)C(c3ccccc3)C2)cc1` (stereo unspecified)?
Sm TGR inh: 9%; CHX counter: 19; Pf growth 48h: 12µM*; Shiga toxin inh: 18; NS1 function inh: 3%; Pf growth 96h: 11%

What do the screens show for `O=C(C[n+]1ccccc1)N/N=C/c1cc(Br)ccc1O`?
Sm TGR inh: 28%; CHX counter: -1; Shiga toxin inh: -1; NS1 function inh: -8%; Pf growth 96h: 4.1µM*

What do the screens show for `COC(=O)CSc1nnc(CSc2nc(C)cc(C)n2)n1Cc1ccco1`?
Sm TGR inh: 40µM*; CHX counter: -4; Pf growth 48h: 20%; Shiga toxin inh: -2; NS1 function inh: 8%

What do the screens show for `Cc1cc(CNCc2cn(C)nc2-c2ccc(Oc3ccccc3)cc2)on1`?
Sm TGR inh: -17%; CHX counter: 17*; Pf growth 48h: inconclusive; Shiga toxin inh: 12; NS1 function inh: -6%; Pf growth 96h: 12µM*

How did Cc1ccsc1CN(C)C(=O)C1CCC(=O)N(CCc2cccc(F)c2)C1 (stereo unspecified) do in these assays?
Sm TGR inh: -22%; CHX counter: 36*; Pf growth 48h: 7%; Shiga toxin inh: 53*; NS1 function inh: -5%; Pf growth 96h: -1%

Results for NC(=O)c1ccsc1NC(=O)c1ccc(S(=O)(=O)N2CCCCC2)cc1 ?
Sm TGR inh: 6%; CHX counter: 46*; Shiga toxin inh: 65*; NS1 function inh: 10%; Pf growth 96h: inconclusive

Results for CC(C)(C)C(=O)N1CCN(c2ccc([N+](=O)[O-])c(-n3nc(-c4ccccc4)c4ccccc4c3=O)c2)CC1 ?
Sm TGR inh: -1%; CHX counter: -5; Pf growth 48h: 5.2µM*; Shiga toxin inh: 24; NS1 function inh: inconclusive; Pf growth 96h: 9.3µM*

How did CCOC(=O)c1cc(OC(=O)c2ccc(C)cc2)n(-c2ccccc2)n1 do in these assays?
Sm TGR inh: 6%

What do the screens show for `COC(=O)C1CCN(S(=O)(=O)Cc2ccccc2Cl)CC1`?
Sm TGR inh: 1%; CHX counter: -2; Pf growth 48h: -5%; Shiga toxin inh: 0; NS1 function inh: 2%; Pf growth 96h: 0%
